The record followed here is PubChem BioAssay.

A short description of assay [1]: rapamycin-like changes in RPL19A-GFP expression – cell-based, S. cerevisiae, multiplex flow cytometry, primary screen (AID 1862; in the data active = percent of DMSO control GFP below about 86%;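 also: lower values mimic rapamycin by blocking the RPL19A rise seen in DMSO cells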). The following applies: S. cerevisiae RPL19A-GFP strain, flow cytometry fluorescence, 3 h; at 10 µM; stronger effect = lower value.
A short description of assay [2]: TOR pathway GLN3 branch reporter MEP2-GFP changes – S. cerevisiae, multiplex flow cytometry, primary screen (AID 1867;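 active = GFP response, as percent of the DMSO control, above the screen-wide mean plus 3 SD, about 139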;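 also: median GFP channel fluorescence of barcode-gated MEP2-GFP cells measured by flow cytometry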). The following applies: S. cerevisiae MEP2-GFP strain, 3 h, at 10 µM, stronger effect = higher value, 100% means same as DMSO wells.
Assay [3] in a line: TOR pathway RTG branch CIT2 reporter changes – S. cerevisiae, GFP fusion, multiplex flow cytometry, primary screen (AID 1870;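 active = percent response above a set limit, the screen-wide mean plus 3 SD, cut at about 130% in these data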;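 also: barcoded CIT2-GFP strain pooled with four other GFP strains with rapamycin as positive control; median GFP fluorescence per well over plate mean of DMSO wells so 100% = DMSO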). Conditions: S. cerevisiae CIT2-GFP expression, 3 h, at 10 µM, stronger effect = higher value.
Assay [4] can be described thus: TOR pathway LAP4-GFP level changes – S. cerevisiae, multiplex flow cytometry, primary screen (AID 1873;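 active = GFP signal, as percent of the solvent control, above the screen mean plus 3 SD, about 149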). Conditions: S. cerevisiae LAP4-GFP expression, 3 h, at 10 µM, stronger effect = higher value.
A short description of assay [5]: yeast AGP1-GFP level changes, GLN3 branch – cell-based, multiplex flow cytometry, S. cerevisiae, primary screen (AID 1887;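 active = GFP signal above the screen-wide mean plus 3 SD, that is over about 124.5% of the solvent control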;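 also: AGP1-GFP fusion strain of S. cerevisiae within a five-strain barcoded multiplex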). Conditions: 3 h, at 10 µM, stronger effect = higher value.
A short description of assay [6]: reduced mouse 2C T cell binding to pMHC/ICAM-1 vesicles – MLPCN validation set, flow cytometry, LFA-1/ICAM-1 modulator project, pilot screen (AID 2523;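 active = response below a set limit, under 55% cells CD8-positive and vesicle-bound, and CD8 cells' 90th-percentile brightness under 279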;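 as to vesicle binding response: mean PE anti-B7-1 fluorescence of CD8+ cells relative to row control; 100% = QL9-loaded vesicles with DMSO vehicle in the same plate row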). Conditions: 2C mouse CD8+ T cells, at 7 µM, stronger effect = lower value; double positive events: measured here: CD8+/vesicle+ event percentage.
Assay [7] addresses Integrin beta-1 (Homo sapiens) + Integrin alpha-4 (Homo sapiens) (UniProt P13612+P05556). The assay is described as follows: alpha4beta1 integrin LIBS antibody binding reduction – U937 cells, HUTS-21 mAb, flow cytometry, validation set, VLA-4 allosteric modulator project, pilot screen (AID 2674;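 active = inhibition above 50%, about 3 SD of the validation set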;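 also: antibody binding induced by the VLA-4 ligand LDV present at three times its Kd; 0% = LDV ligand with antibody and no compound and 100% = antibody without LDV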). The following applies: HUTS-21 LIBS mAb binding, at 6.7 µM, stronger effect = higher value, binding induced by LDV ligand.

Assay [8] can be described thus: calorie-restriction mimetic ROS inhibitors, yeast – validation compound set, pilot screen (AID 2706;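 active = superoxide response below 65% of plate, a cut near 3 SD across the whole screen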;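 also: yeast exposed to compound for one week at 30 degrees C before staining; 100% = mean of all compound wells on the same plate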). The following applies: S. cerevisiae aging, superoxide DHE fluorescence; at 10 µM; stronger effect = lower value.
Assay [9] has as its target Beta-adrenergic receptor kinase 1 (Homo sapiens) (UniProt P25098). The assay is described as follows: GRK2 binders displacing RNA aptamer, biochemical, validation, human GRK2, bead flow cytometry (AID 488806). The following applies: bead-bound GRK2, FAM-aptamer displacement, at 10 µM, stronger effect = higher value.
In assay [10] the target is Beta-2 adrenergic receptor (Homo sapiens) (UniProt P07550). Briefly: agonist-induced loss of surface beta2AR – cell-based, FAP fluorogen, flow cytometry, validation set, pilot screen (AID 504459;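 active = percent response above 42, roughly 3 SD of non-fluorescent test compounds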;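 also: agonist-driven loss of surface beta2AR via internalization measured by FAP dye flow cytometry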). Conditions: Am2.2-beta2AR cells, at 10 µM, stronger effect = higher value.
Sequence of Beta-2 adrenergic receptor (Homo sapiens) (P07550 whole entry, looked up): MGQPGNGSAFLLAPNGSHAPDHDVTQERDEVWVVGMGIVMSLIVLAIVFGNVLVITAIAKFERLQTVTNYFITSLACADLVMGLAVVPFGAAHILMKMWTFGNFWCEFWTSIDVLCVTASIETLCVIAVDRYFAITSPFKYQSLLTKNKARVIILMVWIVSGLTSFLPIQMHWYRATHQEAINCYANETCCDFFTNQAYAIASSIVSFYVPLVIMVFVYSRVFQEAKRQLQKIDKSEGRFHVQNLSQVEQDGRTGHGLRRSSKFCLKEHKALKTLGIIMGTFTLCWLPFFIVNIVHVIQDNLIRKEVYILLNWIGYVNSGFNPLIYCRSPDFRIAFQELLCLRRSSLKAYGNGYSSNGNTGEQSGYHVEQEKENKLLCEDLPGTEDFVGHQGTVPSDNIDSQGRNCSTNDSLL
For assay [11], the target named is AP-2 complex subunit beta (Homo sapiens) (UniProt P63010). The assay is described as follows: beta-arrestin/AP2 interaction blockers – biochemical, validation set, GST-AP2 beads, flow cytometry, pilot screen (AID 504541;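 active = inhibition above 54%, about 3 SD of non-fluorescent compounds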;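 also: AP2 carries R879A mutation and is captured from E. coli lysate; bead-bound FITC arrestin peptide fluorescence measuring arrestin peptide binding to AP2; 0% = DMSO wells and 100% = excess unlabeled arrestin peptide control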). The following applies: FITC arrestin peptide, at 10 µM, stronger effect = higher value, AP2 beta2 appendage fragment, R879A mutant.
Sequence of AP-2 complex subunit beta (Homo sapiens) (P63010 whole entry, looked up, the tested form may be a part, one chain of several): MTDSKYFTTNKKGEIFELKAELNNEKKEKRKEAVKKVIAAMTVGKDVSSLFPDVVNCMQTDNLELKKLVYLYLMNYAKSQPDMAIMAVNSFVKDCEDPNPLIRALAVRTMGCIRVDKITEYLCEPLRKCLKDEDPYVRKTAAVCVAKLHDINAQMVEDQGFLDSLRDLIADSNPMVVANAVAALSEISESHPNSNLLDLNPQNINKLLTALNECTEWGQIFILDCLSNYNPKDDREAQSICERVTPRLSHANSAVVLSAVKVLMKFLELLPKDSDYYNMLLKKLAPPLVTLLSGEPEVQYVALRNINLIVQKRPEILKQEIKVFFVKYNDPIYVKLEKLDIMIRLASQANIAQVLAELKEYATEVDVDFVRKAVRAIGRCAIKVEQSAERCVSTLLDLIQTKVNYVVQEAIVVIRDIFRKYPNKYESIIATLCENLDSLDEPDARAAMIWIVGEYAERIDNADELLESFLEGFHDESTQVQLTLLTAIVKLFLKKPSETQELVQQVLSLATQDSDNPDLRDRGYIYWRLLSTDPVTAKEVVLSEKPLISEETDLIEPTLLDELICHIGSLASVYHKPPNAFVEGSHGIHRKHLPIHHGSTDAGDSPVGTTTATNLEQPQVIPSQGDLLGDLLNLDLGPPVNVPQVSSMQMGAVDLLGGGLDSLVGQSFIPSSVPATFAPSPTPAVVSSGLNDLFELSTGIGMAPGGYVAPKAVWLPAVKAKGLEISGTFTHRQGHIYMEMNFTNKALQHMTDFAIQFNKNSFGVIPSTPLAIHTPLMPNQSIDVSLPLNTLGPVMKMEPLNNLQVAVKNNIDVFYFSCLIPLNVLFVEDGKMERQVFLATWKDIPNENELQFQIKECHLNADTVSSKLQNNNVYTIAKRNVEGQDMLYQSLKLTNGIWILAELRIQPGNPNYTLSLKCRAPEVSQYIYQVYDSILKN
A short description of assay [12]: cytosolic pH regulators acting via V-ATPase – S. cerevisiae, pHLuorin, HTS validation (AID 504600; in the data active = response above about 15%;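 also: plate controls were DMSO for no effect and reference compound for full effect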). The following applies: V-ATPase proton transport, at 10 µM, stronger effect = higher value.
Assay [13] has as its system anti-desmoglein-3 scFv antibody binding to human DSG3. The assay is described as follows: blockers of pathogenic pemphigus antibody–desmoglein-3 binding – biochemical, validation compound set, bead-based, flow cytometry, pilot screen (AID 588368;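 active = binding below the plate cutoff, the plate median minus 3 SD, with a reading above zero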;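 also: signal is the median channel fluorescence of bead-bound GFP antibody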). Conditions: Protein G beads, DSG3-Fc, scFv-GFP binding, at 10 µM, stronger effect = lower value.
Assay [14] can be described thus: Nile Red efflux blockade in pump-expressing yeast – validation compound set, multiplex, phenotypic, pilot screen (AID 588506;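 active = efflux inhibition above 0.42, the validation set average plus 4 SD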;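 also: Nile Red retained in cells so higher fluorescence means more efflux inhibition; 0 = negative control wells and 1 = enniatin B 25 µM full block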). Conditions: S. cerevisiae pump-expressing triplex, Nile Red efflux flow cytometry; at 10 µM; stronger effect = higher value; the pumps come from Candida albicans.
The target of assay [15] is ATP-binding cassette sub-family B member 6 (Homo sapiens) (UniProt Q9NP58). Briefly: blockers of ABCB6-driven porphyrin uptake – K562-ABCB6 cells, flow cytometry, validation set, pilot screen (AID 588550;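 active = inhibition above the screen-wide mean plus 3 SD, about 51%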;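 also: 0% = DMSO wells and 100% = benzethonium chloride 70 µM positive control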). The following applies: K562-ABCB6 porphyrin accumulation, 1 h, at 10 µM, stronger effect = higher value.
Sequence of ATP-binding cassette sub-family B member 6 (Homo sapiens) (Q9NP58 whole entry, looked up): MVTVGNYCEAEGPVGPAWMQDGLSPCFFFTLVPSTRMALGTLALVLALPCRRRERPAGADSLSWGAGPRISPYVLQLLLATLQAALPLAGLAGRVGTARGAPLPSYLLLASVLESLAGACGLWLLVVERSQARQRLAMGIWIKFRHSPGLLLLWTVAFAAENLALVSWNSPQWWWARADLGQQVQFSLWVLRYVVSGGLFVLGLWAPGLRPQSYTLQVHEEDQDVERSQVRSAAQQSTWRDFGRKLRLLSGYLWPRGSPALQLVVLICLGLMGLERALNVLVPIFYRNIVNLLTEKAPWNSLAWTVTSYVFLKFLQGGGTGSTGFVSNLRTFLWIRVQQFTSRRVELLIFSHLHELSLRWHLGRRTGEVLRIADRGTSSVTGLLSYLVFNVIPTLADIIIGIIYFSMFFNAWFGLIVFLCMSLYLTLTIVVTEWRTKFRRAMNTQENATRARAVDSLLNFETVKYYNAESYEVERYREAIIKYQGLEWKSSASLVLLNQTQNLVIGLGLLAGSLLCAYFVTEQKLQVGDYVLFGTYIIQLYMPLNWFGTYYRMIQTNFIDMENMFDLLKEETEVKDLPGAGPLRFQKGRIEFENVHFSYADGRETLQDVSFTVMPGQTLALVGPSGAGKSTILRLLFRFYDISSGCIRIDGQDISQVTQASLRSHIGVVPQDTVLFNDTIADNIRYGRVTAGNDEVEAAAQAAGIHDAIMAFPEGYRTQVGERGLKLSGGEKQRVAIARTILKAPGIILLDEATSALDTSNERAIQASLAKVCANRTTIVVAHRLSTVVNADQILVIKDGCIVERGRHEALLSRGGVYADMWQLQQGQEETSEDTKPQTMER
Assay [16] is described as follows: AML differentiation inducers, ER-HoxA9 marrow cells – cell-based, GFP/MAC1 double positive, flow cytometry, validation set, primary screen (AID 588685;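 active = differentiation response of at least 50%, scaled between solvent and reference control, from cells with both markers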;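 also: compound exposure lasts four days before antibody staining and flow analysis; 0% = DMSO wells and 100% = 5 µM fulvestrant positive control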). Conditions: stronger effect = higher value, normalized: vehicle 0, fulvestrant 100.

Records with an inconclusive call do not appear. Activity calls are given as the source filed them.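 The calls were made as follows, unless noted: active = aptamer binding inhibition above 30%, about 3 SD of noise from non-fluorescent compounds; inactive = inhibition at or below 30%.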

Sequence of Beta-adrenergic receptor kinase 1 (Homo sapiens) (P25098 whole entry, looked up): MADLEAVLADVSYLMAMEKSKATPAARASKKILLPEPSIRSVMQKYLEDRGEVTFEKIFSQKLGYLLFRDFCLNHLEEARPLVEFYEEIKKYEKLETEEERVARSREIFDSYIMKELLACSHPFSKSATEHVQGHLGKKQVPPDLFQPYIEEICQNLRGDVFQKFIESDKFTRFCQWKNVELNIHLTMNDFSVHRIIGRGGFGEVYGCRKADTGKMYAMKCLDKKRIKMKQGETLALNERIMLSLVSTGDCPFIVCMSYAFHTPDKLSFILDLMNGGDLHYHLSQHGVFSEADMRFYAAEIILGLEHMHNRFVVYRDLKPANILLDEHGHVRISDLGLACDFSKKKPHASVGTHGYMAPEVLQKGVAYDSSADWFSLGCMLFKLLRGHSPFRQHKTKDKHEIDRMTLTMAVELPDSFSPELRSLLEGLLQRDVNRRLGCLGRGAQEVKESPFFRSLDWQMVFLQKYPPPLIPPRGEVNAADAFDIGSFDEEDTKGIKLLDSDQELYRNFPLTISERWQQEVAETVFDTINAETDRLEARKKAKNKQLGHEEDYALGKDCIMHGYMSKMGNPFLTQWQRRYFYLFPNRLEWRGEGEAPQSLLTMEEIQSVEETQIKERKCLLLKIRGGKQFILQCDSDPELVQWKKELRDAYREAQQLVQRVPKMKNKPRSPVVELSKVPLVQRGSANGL
Sequence of Integrin beta-1 (Homo sapiens) + Integrin alpha-4 (Homo sapiens) (P05556 whole entry, looked up): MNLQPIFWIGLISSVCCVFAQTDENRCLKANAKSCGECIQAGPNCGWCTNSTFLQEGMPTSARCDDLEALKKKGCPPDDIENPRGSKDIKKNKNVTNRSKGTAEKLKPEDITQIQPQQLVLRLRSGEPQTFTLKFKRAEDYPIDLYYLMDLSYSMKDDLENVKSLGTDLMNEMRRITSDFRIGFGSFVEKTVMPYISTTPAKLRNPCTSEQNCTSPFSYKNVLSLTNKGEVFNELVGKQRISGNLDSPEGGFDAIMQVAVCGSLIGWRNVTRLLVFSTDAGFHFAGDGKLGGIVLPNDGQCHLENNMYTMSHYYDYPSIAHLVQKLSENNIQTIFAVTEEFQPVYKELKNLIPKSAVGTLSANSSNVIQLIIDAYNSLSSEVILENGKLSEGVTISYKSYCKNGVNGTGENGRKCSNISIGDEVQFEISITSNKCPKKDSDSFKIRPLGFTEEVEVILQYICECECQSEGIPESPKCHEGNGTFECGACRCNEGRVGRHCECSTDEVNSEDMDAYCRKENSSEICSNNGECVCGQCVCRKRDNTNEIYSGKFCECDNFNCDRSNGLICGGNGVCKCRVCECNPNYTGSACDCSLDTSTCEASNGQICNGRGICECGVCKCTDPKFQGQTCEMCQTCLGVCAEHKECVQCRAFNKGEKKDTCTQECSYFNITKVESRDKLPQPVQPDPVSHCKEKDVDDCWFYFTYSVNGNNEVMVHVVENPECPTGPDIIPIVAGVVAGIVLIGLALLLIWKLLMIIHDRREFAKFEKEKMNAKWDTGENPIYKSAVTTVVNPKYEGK
Sequence of Integrin beta-1 (Homo sapiens) + Integrin alpha-4 (Homo sapiens) (P13612 whole entry, looked up): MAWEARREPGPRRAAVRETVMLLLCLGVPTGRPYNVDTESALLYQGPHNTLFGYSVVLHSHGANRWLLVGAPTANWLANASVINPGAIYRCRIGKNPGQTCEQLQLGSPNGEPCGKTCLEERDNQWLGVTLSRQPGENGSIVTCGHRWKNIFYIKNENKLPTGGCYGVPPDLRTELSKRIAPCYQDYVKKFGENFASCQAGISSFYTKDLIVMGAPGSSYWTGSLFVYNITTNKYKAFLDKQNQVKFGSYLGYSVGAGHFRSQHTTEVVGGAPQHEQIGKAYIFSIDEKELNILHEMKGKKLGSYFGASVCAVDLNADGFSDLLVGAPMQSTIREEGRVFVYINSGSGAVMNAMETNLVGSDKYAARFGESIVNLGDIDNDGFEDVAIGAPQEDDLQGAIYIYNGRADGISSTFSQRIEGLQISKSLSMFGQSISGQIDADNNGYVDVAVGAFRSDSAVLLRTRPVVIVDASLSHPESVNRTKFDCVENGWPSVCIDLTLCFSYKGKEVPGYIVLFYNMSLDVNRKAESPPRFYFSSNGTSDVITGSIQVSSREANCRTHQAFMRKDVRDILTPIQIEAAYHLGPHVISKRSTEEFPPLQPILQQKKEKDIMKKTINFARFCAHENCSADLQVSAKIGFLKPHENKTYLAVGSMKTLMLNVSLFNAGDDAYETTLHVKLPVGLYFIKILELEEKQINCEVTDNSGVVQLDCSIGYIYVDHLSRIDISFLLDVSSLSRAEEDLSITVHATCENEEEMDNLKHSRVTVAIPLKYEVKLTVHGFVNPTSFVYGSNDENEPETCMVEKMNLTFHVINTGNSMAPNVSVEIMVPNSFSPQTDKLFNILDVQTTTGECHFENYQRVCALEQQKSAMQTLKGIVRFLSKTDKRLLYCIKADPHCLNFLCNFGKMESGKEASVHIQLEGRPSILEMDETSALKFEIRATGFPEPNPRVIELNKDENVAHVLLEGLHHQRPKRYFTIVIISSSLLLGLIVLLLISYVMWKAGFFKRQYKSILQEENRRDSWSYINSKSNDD

For the molecule `COc1cc(C(=S)N(C)C)ccc1O`, the percent of DMSO control GFP in [1] was 107% (inactive). For the same molecule, the GFP response vs DMSO in [2] was 104% (inactive); in [4], 92.6% (inactive). Moreover, the percent response of DMSO control in [3] was 113% (inactive). Besides, the GFP response, % of DMSO in [5] was 116% (inactive). The molecule also yielded a double positive events in assay [6] of 62.6%. Besides, the vesicle binding response in assay [6] was 115% (inactive). Moreover, the values for the inhibition in [7], in assay [11] and in assay [15] were -11.8% (inactive), -1.41% (inactive) and -8% (inactive), respectively. Further, the superoxide response (% of plate) in [8] was 92.7% (inactive). In assay [9], the aptamer binding inhibition is -1% (inactive). The response in assay [10] is 8.54% (inactive); in assay [12], 3.06% (inactive). Also, the binding (% of control) in assay [13] was 101% (inactive). In addition, in [14], the efflux inhibition (fraction of control) is -0.005 (inactive). The differentiation response in assay [16] is 15.9% (inactive).

On to `CCOC(=O)C1=C[C@]2(CC)CCCN3CCc4c(n1c1ccccc41)[C@@H]32`, for which the percent of DMSO control GFP in assay [1] is 98.4% (inactive). Besides, the GFP response vs DMSO was 107% (inactive) in [2] and 104% (inactive) in assay [4]. The percent response of DMSO control in [3] is 96.6% (inactive). For the same molecule, in assay [5], the GFP response, % of DMSO was 96.5% (inactive). The molecule also returned a double positive events in assay [6] of 56.4%. Moreover, the vesicle binding response in assay [6] is 43.9% (inactive). In addition, the inhibition in assay [7] was -4.6% (inactive); in assay [11] it was -10.5% (inactive); in assay [15], 8% (inactive). The superoxide response (% of plate) in assay [8] is 92.5% (inactive). In addition, the aptamer binding inhibition in assay [9] was -1% (inactive). Also, the figures for the response in assay [10] and in assay [12] were -5% (inactive) and 4.61% (inactive), respectively. Moreover, the binding (% of control) in assay [13] is 97.2% (inactive). The efflux inhibition (fraction of control) in assay [14] is -0.23 (inactive). Moreover, the differentiation response in [16] was -3.67% (inactive).

Turning to `COC(=O)c1cc(OC)c(OC)cc1NC(=O)CN1C(=O)c2ccccc2C1=O`, the percent of DMSO control GFP in [1] was 97.1% (inactive). The figures for the GFP response vs DMSO in [2] and in assay [4] were 113% (inactive) and 118% (inactive), respectively. For the same molecule, the percent response of DMSO control in assay [3] is 93.9% (inactive). Moreover, in assay [5], the GFP response, % of DMSO was 99.4% (inactive). For the same molecule, the double positive events in assay [6] worked out at 54.6%. Further, the vesicle binding response in assay [6] is 150% (inactive). Besides, the inhibition in [7] was -22.3% (inactive); in [11], -9.37% (inactive); in [15], 2% (inactive). The superoxide response (% of plate) in [8] is 103% (inactive). In assay [9], the aptamer binding inhibition was -2% (inactive). For the same molecule, the response is -5.28% (inactive) in assay [10] and -5.26% (inactive) in assay [12]. The binding (% of control) in assay [13] was 98.4% (inactive). Moreover, in assay [14], the efflux inhibition (fraction of control) is -0.03 (inactive). In addition, the differentiation response in assay [16] was -23.2% (inactive).

Take `Cn1nnnc1SCC1=C(C(=O)O)N2C(=O)[C@@H](NC(=O)[C@H](O)c3ccccc3)[C@H]2SC1`: the percent of DMSO control GFP in assay [1] is 97.7% (inactive). In addition, the GFP response vs DMSO in assay [2] is 115% (inactive); in assay [4], 90.2% (inactive). Also, the percent response of DMSO control in assay [3] is 106% (inactive). Also, in assay [5], the GFP response, % of DMSO is 103% (inactive). For the same molecule, in assay [6], the double positive events is 67.4%. For the same molecule, the vesicle binding response in [6] is 318% (inactive). The inhibition in assay [7] is 0.64% (inactive); in assay [11], 3.95% (inactive); in assay [15], 16% (inactive). For the same molecule, the superoxide response (% of plate) in [8] is 86.1% (inactive). Moreover, the aptamer binding inhibition in assay [9] is 13% (inactive). In addition, the response in assay [10] was 3.85% (inactive); in assay [12], 1.15% (inactive). In addition, in [13], the binding (% of control) is 107% (inactive). In addition, the efflux inhibition (fraction of control) in assay [14] was 0.3 (inactive). For the same molecule, the differentiation response in assay [16] is 15.6% (inactive).

Regarding `COc1ccc(C2=NOC(COc3ccc4c(C)cc(=O)oc4c3)C2)c(OC)c1` (centres undefined), the percent of DMSO control GFP in assay [1] was 99% (inactive). In addition, the results for the GFP response vs DMSO in assay [2] and in assay [4] were 94.6% (inactive) and 116% (inactive), respectively. The percent response of DMSO control in assay [3] was 96% (inactive). Also, in [5], the GFP response, % of DMSO was 91.3% (inactive). Besides, in [6], the double positive events is 62.4%. In addition, in assay [6], the vesicle binding response is 171% (inactive). In addition, the inhibition in assay [7] is -11.8% (inactive); in assay [11] it was 2.4% (inactive); in assay [15], 10% (inactive). Moreover, the superoxide response (% of plate) in assay [8] was 99.1% (inactive). In [9], the aptamer binding inhibition is 4% (inactive). Besides, the response was 12.7% (inactive) in assay [10] and 1.1% (inactive) in assay [12]. Also, in assay [13], the binding (% of control) is 95.6% (inactive). In addition, the efflux inhibition (fraction of control) in [14] was 0.04 (inactive). For the same molecule, the differentiation response in assay [16] is 3.45% (inactive).

Take `CCC(=O)c1ccc(OCc2ccc(C(=O)OC)cc2)cc1`: the percent of DMSO control GFP in assay [1] is 104% (inactive). In addition, the GFP response vs DMSO in [2] is 104% (inactive); in assay [4], 112% (inactive). Also, the percent response of DMSO control in assay [3] is 106% (inactive). Further, the GFP response, % of DMSO in assay [5] was 98.6% (inactive). Also, in assay [6], the double positive events was 54.8%. Besides, the vesicle binding response in assay [6] is 127% (inactive). For the same molecule, the inhibition in [7] was 4.27% (inactive); in assay [11] it was 10.4% (inactive); in [15], 10% (inactive). Also, the superoxide response (% of plate) in assay [8] is 90.3% (inactive). In addition, in assay [9], the aptamer binding inhibition is -1% (inactive). Moreover, the response is 4.9% (inactive) in [10] and 23.8% (active) in assay [12]. In addition, in [13], the binding (% of control) is 96.4% (inactive). Further, the efflux inhibition (fraction of control) in assay [14] is -0.045 (inactive). In addition, the differentiation response in assay [16] is -23.6% (inactive).

On to `O=C(O)COc1ccc2occ(C(=O)c3ccccc3)c2c1`, for which the percent of DMSO control GFP in assay [1] was 99.8% (inactive). In addition, the GFP response vs DMSO in assay [2] is 106% (inactive); in assay [4] it was 96% (inactive). Moreover, the percent response of DMSO control in assay [3] was 101% (inactive). Moreover, the GFP response, % of DMSO in [5] was 92.9% (inactive). Moreover, the double positive events in [6] came out at 63.9%. Further, the vesicle binding response in assay [6] was 180% (inactive). Also, the inhibition in assay [7] is 15.1% (inactive); in assay [11], 0.98% (inactive); in [15], 3% (inactive). In addition, the superoxide response (% of plate) in assay [8] was 107% (inactive). Also, in assay [9], the aptamer binding inhibition is 4% (inactive). In addition, the response in assay [10] is -5% (inactive); in assay [12], 0.64% (inactive). For the same molecule, the binding (% of control) in assay [13] is 94.2% (inactive). Further, the efflux inhibition (fraction of control) in assay [14] is -0.17 (inactive). The differentiation response in assay [16] is 7.09% (inactive).
